Screens: PubChem BioAssay, several laboratories
Compounds with a hit are over-represented: about 3.4% of the library has one in this group of screens.
APP 5'UTR act: activates APP 5'UTR luciferase reporter. SH-SY5Y APP 5'UTR luciferase reporter, luminescence; zero percent = DMSO vehicle wells. 190,000 tested, 1% active. AID 1276. activation, % at 2 µM;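 active = activation above a set limit, based on mean plus 3 SD of controls, cut at about 140% in these data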
ssDAF12 agonist: activates DAF-12 receptor from parasite S. stercoralis. HEK293 ssDAF-12/GRIP1 lit1-tk-luc reporter, luminescence; % of 3 µM dafachronic acid response. activation, % at 6.8 µM. 370,000 tested, 1% active;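 active = activation above the mean over all tested compounds plus 3 SD, cut at about 0.9% in these data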
hgDAF-12 ag: activates the H. glycines DAF-12 receptor ligand-binding domain. 370,000 tested, 1.8% active. HEK293 GAL4-hgDAF12 UAS-luciferase reporter, agonist luminescence; normalized to butyrate control. activation, % at 6.8 µM. AID 687014;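 active = activation above a cutoff set at the mean of all screened compounds plus 3 SD, cut at about 10% in these data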
hcDAF-12 act: H. contortus DAF-12 activation, primary screen | HEK293 hcDAF-12 lit1-tk-luc reporter, luminescence; 0% DMSO, 100% Δ7-dafachronic acid | activation, % at 6.8 µM | 370,000 tested, 1.4% active | AID 652067;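 active = activation above the mean of all tested compounds plus 3 SD, cut at about 5.5% in these data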
NF-kB expr up: compounds increasing NF-kB expression in human neuronal cells; NF-kB reporter expression; hits give high values; 190,000 tested, 1.6% active; fold change at 12.5 µM; in the data active = fold change above about 3.3
hgDAF12 conf: hgDAF-12 agonism, confirmation assay | shares compounds with hgDAF-12 ag | 3,300 tested, 80% active | activation, % at 6.8 µM | AID 743050 | HEK293 GAL4-hgDAF12 luciferase reporter, agonist mode; percent of butyrate response;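 active = mean activation over triplicate wells above the hit cutoff derived from the earlier primary screen, cut at about 11% in these data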
LXRb DAF12 ctr: counter-screen for DAF-12 agonists: agonists of human LXR-beta | activation, % at 6.8 µM | shares compounds with hgDAF-12 ag | 3,300 tested, under 10 active | HEK293 Gal4-LXR luciferase reporter, 24 h | AID 743051;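 active = mean activation of the triplicate above a set limit carried over from the primary screen, none filed active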
Target sequence (P55055 whole entry, looked up, the tested form may be a part): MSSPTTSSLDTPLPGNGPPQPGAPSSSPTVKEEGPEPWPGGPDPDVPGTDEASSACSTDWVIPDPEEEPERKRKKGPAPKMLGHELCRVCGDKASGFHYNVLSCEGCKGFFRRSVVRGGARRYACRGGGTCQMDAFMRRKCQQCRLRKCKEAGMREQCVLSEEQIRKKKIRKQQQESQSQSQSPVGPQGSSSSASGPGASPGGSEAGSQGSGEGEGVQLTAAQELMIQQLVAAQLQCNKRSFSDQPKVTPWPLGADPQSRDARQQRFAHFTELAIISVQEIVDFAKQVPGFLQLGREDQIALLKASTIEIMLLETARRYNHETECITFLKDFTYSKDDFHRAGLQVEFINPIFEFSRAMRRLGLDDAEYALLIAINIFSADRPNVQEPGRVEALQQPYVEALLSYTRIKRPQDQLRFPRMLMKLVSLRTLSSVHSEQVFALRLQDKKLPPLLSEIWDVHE
Each line names hits and unclear results; the compound was inactive in the other large screens (follow-up assays come after a bar, where shown).

CCOC(=O)C1(Cc2ccccc2Cl)CCN(C(=O)CN2CCOC2=O)CC1	hgDAF-12 ag 16.6 (no result: NF-kB expr up) | hgDAF12 conf inactive | LXRb DAF12 ctr inactive
CN(C)CCCNC(=S)N(CCCO)Cc1cc2cc3c(cc2[nH]c1=O)OCO3	hgDAF-12 ag 16 (no result: APP 5'UTR act, NF-kB expr up) | hgDAF12 conf inactive | LXRb DAF12 ctr inactive
C=CCN1C(=O)[C@@H](CC(=O)NCCc2ccccc2OC)[C@]2(C(=O)OCC)CCCCC/C=C/12	none (no result: APP 5'UTR act, NF-kB expr up)
O=C1NC(c2ccc(Cl)cc2)Nc2ccccc21 (configuration not stated)	none
CC(=O)c1ccc(/C=C/c2nc3ccccc3n2C)o1	none (no result: APP 5'UTR act, NF-kB expr up)
C#CCNC(=O)C[C@H]1C[C@@]2(C(=O)OC)C(=C[C@H](C3CCCC3)O[C@@H]2C)N(Cc2ccco2)C1=O	none (no result: APP 5'UTR act, NF-kB expr up)
COc1cccc(-c2noc(-c3ccc(Br)o3)n2)c1	hgDAF-12 ag 16, NF-kB expr up 3.6 | hgDAF12 conf 17 | LXRb DAF12 ctr inactive
CCn1c(SCC(N)=O)nc2cc(S(=O)(=O)N3CCOCC3)ccc21	none
C#CCn1c2ccccc2c(=O)n1C(C)C	none (no result: APP 5'UTR act, NF-kB expr up)
CC(=O)N1CCCN(C(=O)CN2C(=O)CC(C)(C)S(=O)(=O)c3ccccc32)CC1	none (no result: APP 5'UTR act, NF-kB expr up)
CCN(CC)CCOC(=O)c1ccc(NC(=O)c2cn(-c3ccccc3)nc2-c2cccs2)cc1	hgDAF-12 ag 15 | hgDAF12 conf inactive | LXRb DAF12 ctr inactive
CCOc1cccc(-c2cnc3cccnn23)c1	hgDAF-12 ag 21 (no result: APP 5'UTR act, NF-kB expr up) | hgDAF12 conf 16 | LXRb DAF12 ctr inactive
Cc1ccc(N=Cc2c(O)[nH]c3ccccc23)c([N+](=O)[O-])c1	APP 5'UTR act 160, hgDAF-12 ag 15 | hgDAF12 conf 12 | LXRb DAF12 ctr inactive
Clc1ccc2nc(N3CCCCC3)[nH]c2c1	hgDAF-12 ag 19.9, hcDAF-12 act 5.7, NF-kB expr up 5.32 | hgDAF12 conf 17.2 | LXRb DAF12 ctr inactive
CCOC(=O)CSc1nc2ccc(N)cc2s1	none
Cc1cc(C(=O)CSc2ncccn2)c(C)n1-c1cccc(F)c1	APP 5'UTR act 162, ssDAF12 agonist 2.3, hgDAF-12 ag 14, hcDAF-12 act 6.1 | hgDAF12 conf 15 | LXRb DAF12 ctr inactive
Cc1cc(NC(=O)c2noc3c2CCCC3)no1	none
CC(C)Cc1nnc(NC(=O)Nc2ccccc2)s1	hgDAF-12 ag 21.4 | hgDAF12 conf 13.9 | LXRb DAF12 ctr inactive
COc1ccc(-c2ccc(C(=O)Nc3ccccc3)c3occc23)c(C)c1	hgDAF-12 ag 20 (no result: APP 5'UTR act, NF-kB expr up) | hgDAF12 conf 11 | LXRb DAF12 ctr inactive
CCOC(=O)Cc1nc(N2CCN(C=O)CC2)c2c(C)c(C(=O)OCC)sc2n1	none (no result: APP 5'UTR act, NF-kB expr up)
Cc1cccc(N=Nc2c(C)nn(-c3ccccc3)c2N)c1C	hgDAF-12 ag 15.7 | hgDAF12 conf 10.7 | LXRb DAF12 ctr inactive
COC(=O)[C@]12C[C@H](CC(=O)NCc3cccc(C(F)(F)F)c3)C(=O)N(Cc3ccc(Cl)cc3Cl)C1=C[C@H](C(C)C)O[C@@H]2C1CC1	none (no result: APP 5'UTR act, NF-kB expr up)
CCCC1CCC2(CC1)CCC2OC(=S)Nc1ccc(Cl)cc1 (configuration not stated)	none (no result: APP 5'UTR act, NF-kB expr up)
C=CCn1c(SCc2cccc(C(F)(F)F)c2)nnc1-c1ccc(OC)cc1	none (no result: APP 5'UTR act, NF-kB expr up)
NS(=O)(=O)c1ccc(C(=O)Nc2ccc(-c3nc4cccnc4s3)cc2)cc1	hgDAF-12 ag 14 (no result: APP 5'UTR act, NF-kB expr up) | hgDAF12 conf 14 | LXRb DAF12 ctr inactive
O=C(O)c1cc(-c2ccc(N3CCOCC3)cc2)nn1-c1ccc(F)cc1F	hgDAF-12 ag 16.9 | hgDAF12 conf inactive | LXRb DAF12 ctr inactive
O=C(Nc1ccc2sccc2c1)c1cccc(N2C(=O)CCC2=O)c1	hgDAF-12 ag 16.9 | hgDAF12 conf 12.8 | LXRb DAF12 ctr inactive
O=[N+]([O-])c1cccnc1NCCNc1ncc(C(F)(F)F)cc1Cl	hgDAF-12 ag 14.2 | hgDAF12 conf 14.8 | LXRb DAF12 ctr inactive
Cc1cc(C)cc(C(=O)OCCCN(C)C2CN(Cc3cn(Cc4ccccc4Cl)nn3)S(=O)(=O)C2)c1 (configuration not stated)	none (no result: APP 5'UTR act, NF-kB expr up)
CCCCNC(=S)N(CCCO)Cc1cc2cc3c(cc2[nH]c1=O)OCCO3	none (no result: APP 5'UTR act, NF-kB expr up)
COc1cc(OC)c(C2=NOC(C(=O)N3CCc4ccccc4C3)C2)cc1Cl (configuration not stated)	hgDAF-12 ag 14.4 | hgDAF12 conf inactive | LXRb DAF12 ctr inactive
CSCC[C@@H](C(=O)Nc1ccc2c(c1)OCCO2)N1Cc2ccccc2C1=O	none
Cc1ccc(-c2cc(C(=O)N/N=C/c3c[nH]c4ccccc34)[nH]n2)cc1	hgDAF-12 ag 14 | hgDAF12 conf inactive | LXRb DAF12 ctr inactive
Clc1ccc(Cn2c(/C=C/c3ccco3)nc3ccccc32)cc1	none
O=C1/C(=C\c2ccncc2)CCc2ccccc21	none (no result: APP 5'UTR act, NF-kB expr up)
COC(=O)C1CN(Cc2cn(Cc3ccc(Cl)cc3)nn2)CCS(=O)(=O)N1Cc1ccc(Cl)cc1 (configuration not stated)	none (no result: APP 5'UTR act, NF-kB expr up)
C/C(=N\NC(=O)c1ccc(F)cc1)c1cccc(NC(=O)c2cccc(F)c2)c1	none (no result: APP 5'UTR act, NF-kB expr up)
Oc1c(Cl)cc(Cl)cc1CNc1ccc(Br)cn1	none
Cc1ccc(C#N)c(SCc2ccccc2F)n1	none (no result: APP 5'UTR act, NF-kB expr up)
COc1cccc(-c2nc(=S)c3c(o2)CCCC3)c1	APP 5'UTR act 170, hgDAF-12 ag 13 | hgDAF12 conf 17 | LXRb DAF12 ctr inactive
CCc1ccc(-c2cc(C(=O)N/N=C/c3ccccn3)[nH]n2)cc1	hgDAF-12 ag 18 | hgDAF12 conf inactive | LXRb DAF12 ctr inactive
c1ccc2c(-c3c[nH]c4ccccc34)c3ccccc3nc2c1	none
CC(=O)c1cccc(NC(=S)NC(=O)c2ccc(C)cc2)c1	hgDAF-12 ag 15, NF-kB expr up 3.5 | hgDAF12 conf 15 | LXRb DAF12 ctr inactive
COc1cc(C2c3cc4c(cc3C(O)C3COCC23)OCO4)cc(OC)c1OC (configuration not stated)	none (no result: APP 5'UTR act, NF-kB expr up)
Cn1c(CCc2ccc(N)cc2)nc2ccccc21	hgDAF-12 ag 15 | hgDAF12 conf 14 | LXRb DAF12 ctr inactive
CCCC[C@H]1C2CC(OC(=O)Nc3ccccc3C)C(C2)[C@H]2CCCCN21 (some centres not stated)	none (no result: APP 5'UTR act, NF-kB expr up)
CCC1(CC)NC(=O)N(CC(=O)N2CCc3ccccc32)C1=O	none (no result: APP 5'UTR act, NF-kB expr up)
CCCC(=O)Nc1nc2ccc(OCC)cc2s1	hgDAF-12 ag 16.6, NF-kB expr up 4.34 | hgDAF12 conf 14.8 | LXRb DAF12 ctr inactive
COCC(C)Nc1ncnc2c1cnn2-c1ccc(Cl)cc1 (configuration not stated)	APP 5'UTR act 180, hgDAF-12 ag 18, hcDAF-12 act 5.8, NF-kB expr up 4.9 | hgDAF12 conf 11 | LXRb DAF12 ctr inactive
CCOC(=O)c1ccc(NC(=O)CSc2nnc(Cc3cccs3)n2C)cc1	none
